Data reported in PubChem BioAssay.
Active and inactive are the calls of the source. Unless noted, no rule for the calls is given here.

Columns and labels:
[1] = system: Wnt5a (protein binding on small-molecule microarray); assay: Wnt5a binders on small-molecule microarray, primary screen, biophysical, 635/667 nm fluorescence (AID 1142); conditions: 635 nm fluorescence, higher = more signal;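 also: fluorescence read at 667 nm with signal to noise per printed feature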
[2] = cell viability in Huh7 cells, primary screen, cytotoxicity control for HCV replication inhibitor project, CellTiter-Glo luminescence, basal, 48 h (AID 1143); conditions: Huh7 HCV replicon, higher = more signal, called active from +8 up or from −8 down;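 also: Huh7 hepatoma cells carrying a hepatitis C replication reporter with no stimulus; test concentration not given here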
[3] = P. aeruginosa biofilm formation inhibitors, primary screen, PAO1 strain, BacTiter-Glo luminescence, LB-PBS (AID 1144); conditions: 12 h, higher = more signal
[4] = CREB reporter modulators without forskolin, primary screen, cell-based, PC12, CRE-LacZ reporter, unstimulated (AID 1145); conditions: no forskolin, luminescence, 4.5 h, higher = more signal, called active from +8 up or from −8 down
[5] = CREB reporter modulators under forskolin, primary screen, cell-based, PC12, CRE-LacZ reporter, forskolin-stimulated (AID 1146); conditions: luminescence, 4.5 h, higher = more signal, called active from +8 up or from −8 down;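 also: PC12 cells with 6xCRE LacZ reporter stimulated by forskolin 10 µM; beta-galactosidase reporter signal reflecting CREB driven transcription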
[6] = biological target: Streptavidin (Streptomyces avidinii) (UniProt P22629); assay: streptavidin binders on small-molecule microarray, primary screen, artefact control for SMM compound annotation, biophysical, 635/667 nm fluorescence (AID 1147); conditions: streptavidin binding, higher = more signal;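 also: signal reflects streptavidin binding to arrayed compounds as a control protein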
Chain of Streptavidin (Streptomyces avidinii) (P22629 whole entry, looked up): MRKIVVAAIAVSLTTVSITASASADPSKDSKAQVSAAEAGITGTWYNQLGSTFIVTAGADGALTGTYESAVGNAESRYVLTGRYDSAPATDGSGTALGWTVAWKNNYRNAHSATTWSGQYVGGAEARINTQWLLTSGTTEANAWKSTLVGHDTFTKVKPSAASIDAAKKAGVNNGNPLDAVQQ

[7] = small-molecule binders of probe aInhba, primary screen, biochemical, small-molecule microarray, 635/667 nm fluorescence (AID 1148); conditions: higher = more signal;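 also: score merges 667nm spot fluorescence with signal-to-noise for antibody binding to printed compounds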
Torsin-1A (Homo sapiens) [8] = biological target: Torsin-1A (Homo sapiens) (UniProt O14656); assay: torsin A binders from cell lysate, primary screen, small-molecule microarray, wild-type, 635/667 nm (AID 1149); conditions: COS7 hTOR1A-WT lysate, 635 nm fluorescence, higher = more signal
Chain of Torsin-1A (Homo sapiens) (O14656 whole entry, looked up): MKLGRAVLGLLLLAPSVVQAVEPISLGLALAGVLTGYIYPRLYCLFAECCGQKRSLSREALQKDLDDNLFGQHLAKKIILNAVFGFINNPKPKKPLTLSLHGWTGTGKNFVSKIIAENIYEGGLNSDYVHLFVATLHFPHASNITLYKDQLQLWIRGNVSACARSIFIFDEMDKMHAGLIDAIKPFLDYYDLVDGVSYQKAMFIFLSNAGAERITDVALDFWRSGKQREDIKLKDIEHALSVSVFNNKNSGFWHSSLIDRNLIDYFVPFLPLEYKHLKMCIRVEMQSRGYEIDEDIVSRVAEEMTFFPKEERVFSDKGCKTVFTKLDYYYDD

Torsin-1A (Homo sapiens) [9] = biological target: Torsin-1A (Homo sapiens) (UniProt O14656); assay: small-molecule binders of mutant TOR1A in lysate, primary screen, cell lysate, small-molecule microarray, COS7 lysate, 635/667 nm fluorescence (AID 1150); conditions: COS7 hTOR1A mutant lysate, 635 nm fluorescence, higher = more signal;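 also: score pools 667 nm emission and signal to noise measuring lysate protein binding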
[10] = system: Sonic hedgehog protein (Shh); assay: small-molecule binders of Shh protein, primary screen, biochemical, small-molecule microarray, 635/667 nm fluorescence (AID 1151); conditions: small-molecule microarray binding, 635 nm fluorescence; higher = more signal;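 also: Shh protein binding to compounds spotted on small-molecule microarray slides; score combines spot fluorescence intensity with signal-to-noise across triplicate slides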
[11] = E. coli DRC41 culture turbidity changes, primary screen, E. coli filamentation inducer project, strain DRC41, OD650, 48 h (AID 1152);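 also: E. coli MC1000 strain DRC41 lacking acrAB efflux pump and sulA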; conditions: E. coli DRC41 (acrAB sulA), higher = more signal, called active from +8 up or from −8 down
[12] = small-molecule binders of probe aLefty1, primary screen, biochemical, small-molecule microarray, 635/667 nm fluorescence (AID 1153); conditions: higher = more signal;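 also: score merges spot fluorescence with signal-to-noise ratio from the scanned slide images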
[13] = PSAC antagonists in infected red cells, primary screen, cell-based, P. falciparum Indochina, OD700, 1 h (AID 1154); conditions: P. falciparum Indochina infected RBC osmotic lysis, higher = more signal, called active from +8 up or from −8 down
[14] = PSAC antagonists in infected red cells, primary screen, cell-based, P. falciparum Indochina, OD700, 2 h (AID 1155);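 also: lysis reports solute entry through the parasite surface anion channel PSAC; channel blockers reduce lysis of infected cells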; conditions: P. falciparum Indochina infected erythrocytes, osmotic lysis OD700; higher = more signal, called active from +8 up or from −8 down
[15] = osmotic lysis modulators in infected erythrocytes, primary screen, PSAC antagonist project, cell-based, P. falciparum Indochina, OD700, 3 h (AID 1156); conditions: higher = more signal, called active from +8 up or from −8 down
[16] = PSAC antagonists in infected red cells, primary screen, cell-based, P. falciparum Indochina, OD700, 18 h (AID 1157); conditions: P. falciparum Indochina infected erythrocytes, osmotic lysis OD700, 18 h; higher = more signal, called active from +8 up or from −8 down
[17] = modulators of S6 phosphorylation in cells, primary screen, cell-based, A549, cytoblot, luminescence, serum-stimulated (AID 1158); conditions: A549 phospho-S6 cytoblot, 5 h, higher = more signal;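 also: serum-stimulated A549 lung adenocarcinoma cells; signal is phosphorylated S6 detected by cytoblot immunostaining with HRP secondary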
[18] = biological target: NADPH oxidase 2 (Homo sapiens) (UniProt P04839); assay: NOX2-dependent H2O2 signal modulators, primary screen, NOX inhibitor project, cell-based, HEK293-NOX2, PMA-stimulated, Amplex Red fluorescence (AID 1159); conditions: 45 min, higher = more signal, called active from +8 up or from −8 down; also: test concentration not given here
Chain of NADPH oxidase 2 (Homo sapiens) (P04839 whole entry, looked up): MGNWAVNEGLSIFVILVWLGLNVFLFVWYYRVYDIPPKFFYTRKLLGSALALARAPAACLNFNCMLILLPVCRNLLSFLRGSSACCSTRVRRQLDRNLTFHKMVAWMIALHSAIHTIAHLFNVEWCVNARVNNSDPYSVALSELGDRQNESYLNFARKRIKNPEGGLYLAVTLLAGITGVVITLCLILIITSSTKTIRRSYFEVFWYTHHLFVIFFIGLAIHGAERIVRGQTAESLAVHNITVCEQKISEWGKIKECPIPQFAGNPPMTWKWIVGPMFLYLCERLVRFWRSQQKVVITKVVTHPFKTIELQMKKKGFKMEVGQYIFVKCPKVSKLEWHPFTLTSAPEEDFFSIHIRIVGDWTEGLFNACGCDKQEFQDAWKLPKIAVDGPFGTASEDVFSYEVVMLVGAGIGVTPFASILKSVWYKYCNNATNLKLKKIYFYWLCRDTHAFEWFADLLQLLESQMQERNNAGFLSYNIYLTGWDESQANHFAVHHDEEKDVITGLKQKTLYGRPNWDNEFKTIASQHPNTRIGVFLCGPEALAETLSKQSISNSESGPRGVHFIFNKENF

[19] = biological target: NADPH oxidase 4 (Homo sapiens) (UniProt Q9NPH5); assay: NOX4-dependent H2O2 signal modulators, primary screen, NOX inhibitor project, cell-based, HEK293-NOX4, tetracycline-induced, Amplex Red fluorescence (AID 1160); conditions: 45 min, higher = more signal, called active from +8 up or from −8 down
Chain of NADPH oxidase 4 (Homo sapiens) (Q9NPH5 whole entry, looked up): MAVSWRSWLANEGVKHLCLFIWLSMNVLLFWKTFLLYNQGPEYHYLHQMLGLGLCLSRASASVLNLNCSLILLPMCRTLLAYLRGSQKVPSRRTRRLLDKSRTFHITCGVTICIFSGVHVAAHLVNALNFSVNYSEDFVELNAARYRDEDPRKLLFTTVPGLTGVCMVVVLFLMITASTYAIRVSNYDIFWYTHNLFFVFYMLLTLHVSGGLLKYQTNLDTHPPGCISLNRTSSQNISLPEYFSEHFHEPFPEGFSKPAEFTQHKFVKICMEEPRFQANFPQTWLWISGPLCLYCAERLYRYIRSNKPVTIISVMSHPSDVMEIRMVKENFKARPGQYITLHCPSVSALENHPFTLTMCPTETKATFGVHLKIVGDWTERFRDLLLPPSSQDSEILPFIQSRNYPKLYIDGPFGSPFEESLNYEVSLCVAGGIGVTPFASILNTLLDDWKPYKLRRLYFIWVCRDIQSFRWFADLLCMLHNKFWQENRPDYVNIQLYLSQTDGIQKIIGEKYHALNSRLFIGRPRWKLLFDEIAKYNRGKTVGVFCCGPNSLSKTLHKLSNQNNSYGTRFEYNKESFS

[20] = biological target: NADPH oxidase 5 (Homo sapiens) (UniProt Q96PH1); assay: NOX5-dependent H2O2 signal modulators, primary screen, NOX inhibitor project, cell-based, HEK293-NOX5, Amplex Red fluorescence (AID 1161); conditions: HEK293-NOX5, ionomycin, 45 min, higher = more signal
Chain of NADPH oxidase 5 (Homo sapiens) (Q96PH1 whole entry, looked up): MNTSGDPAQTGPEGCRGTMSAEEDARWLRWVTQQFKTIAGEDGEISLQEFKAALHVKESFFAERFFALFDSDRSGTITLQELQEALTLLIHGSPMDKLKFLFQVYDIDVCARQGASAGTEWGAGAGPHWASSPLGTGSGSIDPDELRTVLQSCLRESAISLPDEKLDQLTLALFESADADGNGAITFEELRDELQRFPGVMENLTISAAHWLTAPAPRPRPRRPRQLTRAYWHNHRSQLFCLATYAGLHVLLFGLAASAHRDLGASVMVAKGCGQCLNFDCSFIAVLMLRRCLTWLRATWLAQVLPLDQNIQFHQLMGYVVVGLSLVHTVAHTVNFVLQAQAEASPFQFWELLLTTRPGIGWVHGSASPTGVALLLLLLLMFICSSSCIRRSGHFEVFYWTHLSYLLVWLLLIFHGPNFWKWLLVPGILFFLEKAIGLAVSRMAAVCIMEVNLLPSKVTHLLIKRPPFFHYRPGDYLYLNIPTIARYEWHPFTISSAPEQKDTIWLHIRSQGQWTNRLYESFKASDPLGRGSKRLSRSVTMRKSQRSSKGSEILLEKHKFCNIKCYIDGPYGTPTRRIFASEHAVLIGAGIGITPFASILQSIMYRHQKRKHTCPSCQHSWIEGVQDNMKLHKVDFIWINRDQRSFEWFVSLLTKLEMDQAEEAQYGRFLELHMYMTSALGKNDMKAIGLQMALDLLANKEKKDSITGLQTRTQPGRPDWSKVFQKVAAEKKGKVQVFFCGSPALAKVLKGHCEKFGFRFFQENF

SMILES	composite z-score [1]	z-score [2]	z-score [3]	z-score [4]	z-score [5]	composite z-score [6]	composite z-score [7]	composite z-score (Torsin-1A (Homo sapiens) [8])	composite z-score (Torsin-1A (Homo sapiens) [9])	composite z-score [10]	z-score [11]	composite z-score [12]	z-score [13]	z-score [14]	z-score [15]	z-score [16]	z-score [17]	z-score [18]	z-score [19]	z-score [20]
COC(=O)[C@@H]1CC[C@@H](C)[C@H](c2ccc(Br)cc2)N1	-0.0771	-1.09 (inactive)	0.328 (inactive)	-0.258 (inactive)	-1.02 (inactive)	-0.165	-0.249	0.303	0.145	-0.139	-0.394 (inactive)	0.0962	0.121 (inactive)	-0.0391 (inactive)	-0.242 (inactive)	-0.191 (inactive)	0.333	-3.29 (inactive)	-0.185 (inactive)	-0.781
COc1ccc(O[C@@H]2[C@H](O)CO[C@H]2C=Cc2ccccc2)cc1	-0.0668	-0.617 (inactive)	-1.74 (inactive)	0.284 (inactive)	-1.04 (inactive)	-0.06	-0.179	-0.696	-0.668	0.253	-0.164 (inactive)	-0.237	1.65 (inactive)	-0.518 (inactive)	-0.433 (inactive)	-0.323 (inactive)	0.243	0.335 (inactive)	-0.426 (inactive)	-0.102
Cc1cc2c(c(=O)o1)[C@@H](O)[C@H]1O[C@H]1C2=O	0.149	0.773 (inactive)	0.0297 (inactive)	-0.255 (inactive)	0.0917 (inactive)	0.361	0.0073	0.102	0.253	1.1	-1.63 (inactive)	-0.0547	0.381 (inactive)	0.716 (inactive)	0.634 (inactive)	0.348 (inactive)	0.0719	1.6 (inactive)	-0.899 (inactive)	-1.31
CO[C@H]1COC(=O)[C@@H]2CCCN2C(=O)CC=C[C@@H](C)[C@H](OC)COC(=O)[C@@H](OCc2ccccc2)C=C[C@@H]1C	-0.0628	-3.36 (inactive)	-0.576 (inactive)	1.15 (inactive)	-0.166 (inactive)	-0.0601	-0.407	1.32	0.855	1.89	-0.33 (inactive)	-0.147	0.946 (inactive)	-0.82 (inactive)	-0.0897 (inactive)	-1.41 (inactive)	0.917	0.291 (inactive)	0.275 (inactive)	0.245
CCOC(=O)[C@H](CC(C)C)NC(=O)CCC1CC(OC(=O)NCc2cccc3ccccc23)CC2(CCCC(COC(=O)NCC3CCCCC3)O2)O1 (stereo not given in full)	-0.0639	-4.12 (inactive)	-0.306 (inactive)	0.0178 (inactive)	1.6 (inactive)	0.405	-0.0962	-0.192	0.528	1.06	-0.398 (inactive)	0.183	0.864 (inactive)	-1.04 (inactive)	0.552 (inactive)	-1.35 (inactive)	1.64	-2.61 (inactive)	-1.93 (inactive)	-2.79
COc1ccc(O[C@H]2C=C[C@@H](c3ccccc3)O[C@@H]2CON=CC[C@@H]2C=C[C@H](OC(C)=O)[C@@H](COC(C)=O)O2)cc1	0.0129	-1.06 (inactive)	-0.705 (inactive)	1.15 (inactive)	0.222 (inactive)	3.65	-0.176	-0.107	-0.26	0.328	-0.259 (inactive)	-0.0054	8.95 (active)	1.95 (inactive)	1.07 (inactive)	0.662 (inactive)	-0.981	-0.279 (inactive)	-2.22 (inactive)	-1.01
Cc1ccc(S(=O)(=O)NC(CCc2ccccc2)CC(=O)C(C)(C)C)cc1 (stereo not given)	0.375	-0.482 (inactive)	1.1 (inactive)	0.2 (inactive)	-0.37 (inactive)	0.191	-0.0986	0.511	0.0204	0.71	-0.286 (inactive)	-0.125	0.603 (inactive)	0.0974 (inactive)	-0.573 (inactive)	0.124 (inactive)	-0.566	-1.18 (inactive)	0.0624 (inactive)	-0.868
CCC(=O)[C@@]1(O)C(=O)N2C(=C3C(=O)OCC[C@@H]31)N(Cc1ccccc1)C(C)=C(C(=O)OC)[C@H]2c1ccccc1	-0.308	0.321 (inactive)	-1.51 (inactive)	0.513 (inactive)	-0.205 (inactive)	0.565	0.0633	0.578	0.224	0.438	-0.426 (inactive)	-0.103	0.246 (inactive)	0.633 (inactive)	-0.242 (inactive)	0.465 (inactive)	-0.131	0.0553 (inactive)	-0.147 (inactive)	0.245
O=C(NN=C1C[C@@H](O)[C@@H](O)[C@@H]2[C@@H]3C(=O)N(C4CCCCC4)C(=O)[C@@H]3CC[C@@H]12)OCc1ccccc1	-0.03	0.0845 (inactive)	1.15 (inactive)	1.79 (inactive)	0.0171 (inactive)	-0.225	-0.384	0.205	-0.0666	-0.364	0.536 (inactive)	-0.407	4.15 (inactive)	0.586 (inactive)	0.228 (inactive)	0.229 (inactive)	-0.146	-0.457 (inactive)	-0.223 (inactive)	0.118
